Measurements taken from PubChem BioAssay (Tox21).
Several values for one entry are separate records, joined by “and”; a condition that tells them apart may be missing. Equal values may be shown once. Records with an inconclusive call do not appear. Where a call stands in place of a potency, no number is given. Where a structure was tested more than once in an assay, its records may differ in their call. Activity calls are given as the source filed them. Unless noted, calls follow the shape of the full dose curve.

test system: not listed separately; test: qHTS assay to identify small molecule agonists of the estrogen related receptor signaling pathway with the pleiotropic PPARgamma coactivator (PGC) from Tox21 10K library (AID 1224842; active = well fitted activation curve with a large enough effect in the repeat runs; also: nearly all actives have a fitted effect of over 15% in size); conditions: PGC/ERR reporter cell line, luciferase ONE-Glo, 18 h; series mostly up to 92.4 µM; activation: at the top concentration
Method in brief: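 PGC/ERR reporter cell line, 2,000 cells per well, incubated 6 h at 37 C before 23 nL compound in DMSO was added. After 18 h at 37 C, One-Glo luminescence read following 30 min at room temperature.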
Potency is read from the fitted curve at half-maximal effect.

| SMILES | Potency |
| --- | --- |
| Nc1cc(-c2ccncc2)c[nH]c1=O | inactive |
| CC(C)(N=C=O)c1cccc(C(C)(C)N=C=O)c1 | inactive |
| CC1Cc2ccccc2N1NC(=O)c1ccc(Cl)c(S(N)(=O)=O)c1 (stereo not drawn) | inactive |
| O=[N+]([O-])C(CO)(CO)CO | inactive |
| Oc1c(Cl)cc(Cl)c(Cl)c1Cl | inactive |
| CCCCCCCCCC(=O)O | inactive |
| CC(=O)CCc1ccccc1 | inactive |
| COC(=O)c1ccccc1O | 21.7 µM (active) and inactive |
| CCOC(=O)/C=C\C(=O)OCC | inactive |
| Clc1cc(Cl)c(Cl)cc1Cl | inactive |
| CC1(C)O[C@@H]2C[C@H]3[C@@H]4C[C@H](F)C5=CC(=O)CC[C@]5(C)[C@H]4[C@@H](O)C[C@]3(C)[C@]2(C(=O)CO)O1 | inactive |
| CCCCC(CC)COC(=O)CCCCCCCC(=O)OCC(CC)CCCC (stereo not drawn) | inactive |
| CCCCC(CC)COC(C)=O (stereo not drawn) | inactive |

molecular target: Thyrotropin receptor (Homo sapiens) (UniProt P16473); test: qHTS assay to identify small molecule agonists of the thyroid stimulating hormone receptor (TSHR) signaling pathway (AID 1224843); conditions: TSHR-HEK293 cells, cAMP HTRF, agonist mode, 30 min; series mostly up to 92.4 µM; activation: at the top concentration; also: nearly all actives have a fitted effect of over 45% in size
Method in brief: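 TSHR-HEK293 cells in agonist mode, 30 min room-temperature step, then cAMP measured by competitive HTRF (cAMP-d2 with anti-cAMP cryptate) after 1 h at room temperature. Tested at 15 concentrations in triplicate.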

Chain of Thyrotropin receptor (Homo sapiens) (P16473 whole entry, looked up): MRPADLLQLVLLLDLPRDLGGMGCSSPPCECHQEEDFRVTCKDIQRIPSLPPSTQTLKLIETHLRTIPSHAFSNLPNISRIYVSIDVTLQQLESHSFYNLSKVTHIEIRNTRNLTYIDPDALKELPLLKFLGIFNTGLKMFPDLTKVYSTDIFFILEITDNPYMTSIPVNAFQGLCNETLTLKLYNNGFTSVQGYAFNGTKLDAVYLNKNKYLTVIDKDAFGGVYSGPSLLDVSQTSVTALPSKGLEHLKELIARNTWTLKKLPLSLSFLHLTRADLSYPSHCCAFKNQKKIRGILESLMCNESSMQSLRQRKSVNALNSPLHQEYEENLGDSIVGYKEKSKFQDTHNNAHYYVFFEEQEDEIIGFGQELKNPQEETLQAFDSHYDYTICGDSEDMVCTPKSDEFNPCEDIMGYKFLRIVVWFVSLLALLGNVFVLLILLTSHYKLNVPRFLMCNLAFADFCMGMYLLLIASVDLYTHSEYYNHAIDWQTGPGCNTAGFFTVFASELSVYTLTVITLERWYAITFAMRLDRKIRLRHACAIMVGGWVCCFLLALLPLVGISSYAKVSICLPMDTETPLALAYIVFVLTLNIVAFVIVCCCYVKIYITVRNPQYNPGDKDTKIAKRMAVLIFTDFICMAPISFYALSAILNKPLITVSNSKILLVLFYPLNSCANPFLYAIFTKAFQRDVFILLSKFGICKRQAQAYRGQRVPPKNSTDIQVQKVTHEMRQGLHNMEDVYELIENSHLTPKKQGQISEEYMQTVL

| SMILES | Potency | activation |
| --- | --- | --- |
| Cc1cc(NS(=O)(=O)c2ccc(N)cc2)no1 | inactive | – |
| O=C1N=C(O)CN1/N=C/c1ccc(-c2ccc([N+](=O)[O-])cc2)o1 | inactive | – |
| Nc1cc(-c2ccncc2)c[nH]c1=O | – | 19.8% [at 42.5 µM] (inactive) |
| CC(C)(N=C=O)c1cccc(C(C)(C)N=C=O)c1 | – | 0.549% (inactive) |
| CCCCC/C=C\C/C=C\CCCCCCCC(=O)OC | inactive | – |
| CCCCCCCCCCCCN | – | 2.09% (inactive) |
| Oc1ccc(OCc2ccccc2)cc1 | inactive | – |
| CC1CC(OC(=O)c2ccccc2O)CC(C)(C)C1 (stereo not drawn) | inactive | – |
| CC1Cc2ccccc2N1NC(=O)c1ccc(Cl)c(S(N)(=O)=O)c1 (stereo not drawn) | inactive | – |
| O=[N+]([O-])C(CO)(CO)CO | inactive | – |
| Nc1c(S(=O)(=O)O)cc(Br)c2c1C(=O)c1ccccc1C2=O | – | 10.2% [at 42.5 µM] (inactive) |
| Cc1cc(O)cc(C)c1Cl | inactive | – |
| Oc1c(Cl)cc(Cl)c(Cl)c1Cl | inactive | – |
| C=C1CC[C@H](O)CC1=C/C=C1\CCC[C@]2(C)[C@@H]([C@H](C)/C=C/[C@H](C)C(C)C)CC[C@@H]12 | 21.5 µM (active) and 34.4 µM (active) | – |
| CCCCCCCCCC(=O)O | inactive | – |
| CC(=O)CCc1ccccc1 | inactive | – |

| SMILES | Potency | activation |
| --- | --- | --- |
| O=Nc1ccc(O)cc1 | inactive | – |
| CC1=C(CC(=O)O)c2cc(F)ccc2/C1=C\c1ccc(S(C)=O)cc1 (stereo not drawn) | – | -1.78% [at 42.5 µM] (inactive) |
| COC(=O)c1ccccc1O | – | 5.05% (inactive) |
| CCOC(=O)/C=C\C(=O)OCC | inactive | – |
| Oc1ccc2ccccc2c1 | – | 2.1% (inactive) |
| COC(=O)c1ccc(C(=O)OC)cc1 | – | 5.35% (inactive) |
| CC1(C)O[C@@H]2C[C@H]3[C@@H]4C[C@H](F)C5=CC(=O)CC[C@]5(C)[C@H]4[C@@H](O)C[C@]3(C)[C@]2(C(=O)CO)O1 | inactive | – |
| O=C(c1ccc(O)cc1)c1ccc(O)cc1O | inactive | – |
| CCCCC(CC)COC(=O)CCCCCCCC(=O)OCC(CC)CCCC (stereo not drawn) | inactive | – |
| COC(=O)Nc1nc2ccc(Sc3ccccc3)cc2[nH]1 | – | -2.32% [at 42.5 µM] (inactive) |
| CC1(C)CC(N=C=O)CC(C)(CN=C=O)C1 (stereo not drawn) | inactive | – |
| CC(C)(C)C1CCC(O)CC1 (stereo not drawn) | inactive | – |
| CCCCC(CC)COC(C)=O (stereo not drawn) | inactive | – |
| CC1COc2ccccc2N1C(=O)C(Cl)Cl (stereo not drawn) | – | 13.2% (inactive) |
| S=c1nc[nH]c2nc[nH]c12 | – | 1.5% [at 42.5 µM] (inactive) |

test system: not listed separately; test: qHTS assay to identify small molecule agonists of the hypoxia (HIF-1) signaling pathway - cell viability counter screen (AID 1224844); conditions: HRE-bla ME-180 viability, CellTiter-Glo luminescence, 17 h; series mostly up to 76.8 µM; activity change, negative = cytotoxicity: at the top concentration; also: nearly all actives have a fitted effect of over 50% in size
Method in brief: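 ME-180 HRE-bla cells, 2,000/well, 0.5% dialyzed FBS; 5 hr settle, 17 hr compound at 37C/5% CO2; CCF4-AM reporter read first, then CellTiter-Glo luminescence after 30 min RT.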

| SMILES | Potency | activity change, negative = cytotoxicity |
| --- | --- | --- |
| O=C1N=C(O)CN1/N=C/c1ccc(-c2ccc([N+](=O)[O-])cc2)o1 | inactive | – |
| CC(C)(N=C=O)c1cccc(C(C)(C)N=C=O)c1 | inactive | – |
| CCCCCCCCCCCCN | inactive | – |
| Oc1ccc(OCc2ccccc2)cc1 | inactive | – |
| CCC(=O)O | inactive | – |
| CC1Cc2ccccc2N1NC(=O)c1ccc(Cl)c(S(N)(=O)=O)c1 (stereo not drawn) | inactive | – |
| CC(C)NCC(O)COc1cccc2ccccc12 (stereo not drawn) | inactive | – |
| Nc1c(S(=O)(=O)O)cc(Br)c2c1C(=O)c1ccccc1C2=O | inactive | – |
| Cc1cc(O)cc(C)c1Cl | inactive | – |
| Oc1c(Cl)cc(Cl)c(Cl)c1Cl | inactive | – |
| Cc1cc(Cc2ccc(N)c(C)c2)ccc1N | inactive | – |
| CCCCCCCCCC(=O)O | inactive | – |
| CN(C)c1ccc(C(=N)c2ccc(N(C)C)cc2)cc1 | inactive | – |
| O=Nc1ccc(O)cc1 | inactive | – |
| COC(=O)c1ccccc1O | – | 0.15% (inactive) |
| CCOC(=O)/C=C\C(=O)OCC | inactive | – |
| COC(=O)c1ccc(C(=O)OC)cc1 | 4.96 µM (active) and inactive | – |
| Clc1cc(Cl)c(Cl)cc1Cl | inactive | – |
| CC1(C)O[C@@H]2C[C@H]3[C@@H]4C[C@H](F)C5=CC(=O)CC[C@]5(C)[C@H]4[C@@H](O)C[C@]3(C)[C@]2(C(=O)CO)O1 | inactive | – |
| COC(=O)Nc1nc2ccc(Sc3ccccc3)cc2[nH]1 | – | -14.7% (inactive) |
| CC1(C)CC(N=C=O)CC(C)(CN=C=O)C1 (stereo not drawn) | inactive | – |
| CCCCC(CC)COC(C)=O (stereo not drawn) | inactive | – |
| CC1COc2ccccc2N1C(=O)C(Cl)Cl (stereo not drawn) | inactive | – |
| S=c1nc[nH]c2nc[nH]c12 | inactive | – |

test system: not listed separately; test: qHTS assay to identify small molecule agonists of H2AX (AID 1224845; active = well fitted activation curve with a large enough effect in the signal ratio in the repeat runs, not every such curve was filed as active; the % refers to the signal ratio); conditions: CHO-K1 phospho-H2AX Ser139 HTRF, 3 h; series mostly up to 154 µM; activation (H2AX phosphorylation): at the top concentration
Method in brief: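 Wild-type CHO-K1 cells, plated overnight, exposed 3hr at 37C to 15 concentrations (0.76% DMSO final). Lysed, then HTRF anti-pH2AX (S139) cryptate and anti-H2AX-d2 antibodies, 24 hr room temperature; 665/620 nm emission read.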

| SMILES | activation (H2AX phosphorylation) | Potency |
| --- | --- | --- |
| O=C1N=C(O)CN1/N=C/c1ccc(-c2ccc([N+](=O)[O-])cc2)o1 | 0.612% [at 70.9 µM] (inactive) | – |
| Nc1cc(-c2ccncc2)c[nH]c1=O | 0.568% [at 70.9 µM] (inactive) | – |
| CC(C)(N=C=O)c1cccc(C(C)(C)N=C=O)c1 | – | inactive |
| CCCCC/C=C\C/C=C\CCCCCCCC(=O)OC | -1.53% (inactive) | – |
| CCCCCCCCCCCCN | – | inactive |
| Oc1ccc(OCc2ccccc2)cc1 | – | 22.1 µM (active) and inactive |
| CCC(=O)O | – | inactive |
| CC1CC(OC(=O)c2ccccc2O)CC(C)(C)C1 (stereo not drawn) | – | inactive |
| CC1Cc2ccccc2N1NC(=O)c1ccc(Cl)c(S(N)(=O)=O)c1 (stereo not drawn) | – | inactive |
| O=[N+]([O-])C(CO)(CO)CO | – | inactive |
| CC(C)NCC(O)COc1cccc2ccccc12 (stereo not drawn) | – | inactive |
| Cc1cc(O)cc(C)c1Cl | – | inactive |
| Cc1cc(Cc2ccc(N)c(C)c2)ccc1N | – | inactive |
| CC(C)n1c(/C=C/[C@@H](O)C[C@@H](O)CC(=O)O)c(-c2ccc(F)cc2)c2ccccc21 | 2.56% [at 70.9 µM] (inactive) | – |
| CCCCCCCCCC(=O)O | – | inactive |
| CC(=O)CCc1ccccc1 | – | inactive |
| CC1=C(CC(=O)O)c2cc(F)ccc2/C1=C\c1ccc(S(C)=O)cc1 (stereo not drawn) | – | inactive |
| COC(=O)c1ccccc1O | – | inactive |
| CCOC(=O)/C=C\C(=O)OCC | – | inactive |
| C/C=C(C)/C=C/C=C(C)C | – | inactive |
| Oc1ccc2ccccc2c1 | 2.97% (inactive) | – |
| COC(=O)c1ccc(C(=O)OC)cc1 | 0.702% (inactive) | – |
| Clc1cc(Cl)c(Cl)cc1Cl | – | inactive |
| CC1(C)O[C@@H]2C[C@H]3[C@@H]4C[C@H](F)C5=CC(=O)CC[C@]5(C)[C@H]4[C@@H](O)C[C@]3(C)[C@]2(C(=O)CO)O1 | – | inactive |
| O=C(c1ccc(O)cc1)c1ccc(O)cc1O | – | inactive |
| CCCCC(CC)COC(=O)CCCCCCCC(=O)OCC(CC)CCCC (stereo not drawn) | -3.39% (inactive) | – |
| CC1(C)CC(N=C=O)CC(C)(CN=C=O)C1 (stereo not drawn) | – | inactive |
| CC(C)(C)C1CCC(O)CC1 (stereo not drawn) | – | inactive |
| CCCCC(CC)COC(C)=O (stereo not drawn) | – | inactive |
| CC1COc2ccccc2N1C(=O)C(Cl)Cl (stereo not drawn) | – | inactive |
